The values below come from PubChem BioAssay (Tox21).

Inconclusive results are not listed. A call without a number means that no potency is given here. Unmarked numbers belong to inactive results. The source made the active and inactive calls. Calls come from the whole dose curve; as a rule, active = well fitted cell-killing curve with a large enough effect in the repeat runs; inconclusive = weak or mixed curves, or effect the other way; inactive = flat fitted curve, though single readings scatter.
Potency is the fitted concentration of half-maximal effect.

A short description of this assay: Caspase-3/7 induction in HepG2 cells by small molecules, qHTS cell viability counter screen (AID 1346981). Note: nearly all actives have a fitted effect of over 30% in size. The settings on record: CellTiter-Fluor fluorescence, 17 h; series mostly up to 92.4 µM. An excerpt:
U.S. Tox21 Program National Center for Advancing Translational Sciences [NCATS] NIH Chemical Genomics Center [NCGC] U.S. Environmental Protection Agency [EPA] National Institutes of Environmental Health Sciences [NIEHS] National Toxicology Program [NTP] U.S. Food and Drug Administration [FDA] Tox21 Assay Overview: Apoptosis is a process of programmed cell death and plays a central role in the development of multicellular organisms. It is a highly regulated process and induces cell death by activating caspases, which are the members of cysteine aspartic acid-specific protease (caspase) family. Caspases involved in apoptosis are classified by their mechanism of action as initiator caspases (caspase-2, -8, -9 and -10) and executioner caspases (caspase-3, -6, and -7). Inhibition of apoptosis results in number of cancers, autoimmune diseases, inflammatory diseases and viral infection. To identify small molecule compounds that induce apoptosis, a homogeneous, luminescent Caspase-Glo 3/7 assay was used. Wild type HepG2 cells were used to screen Tox21 libraries for identifying caspase-3/7 activity inducers. Also cytotoxicity of the compounds was tested in parallel by measuring the cell viability using CellTiter-Fluor assay system in the same wells.
Tox21 Assay Protocol Summary: HepG2 cells were dispensed at 2,000 per well in 5uL of culture medium into white solid bottom 1536-well plates (Corning Life Sciences, Corning, NY) using a Multidrop Combi (Thermo Scientific, Waltham, MA) dispenser. The assay plates were incubated at 37 C and 5% CO2 for 5hr, and then 23nL of compounds dissolved in DMSO and positive control were transferred using a Pintool station ([…], San Diego, CA). The assay plates were incubated at 37C and 5% CO2 for 17hr. For cytotoxicity read, after 16hr incubation at 37C, 1uL CellTiter-Fluor reagent (Promega Corporation, Madison, WI) was added to each well of the assay plates using Flying Reagent Dispenser (FRD, Aurora Discovery, San Diego, CA). After 1hr incubation at 37C and 5% CO2, the fluorescence signal was quantified using a ViewLux plate reader (PerkinElmer, Shelton, CT).
In general terms: qHTS replaces the single test concentration by a dilution series.
For the compound `COc1cc(/C=C/C(=O)CC(=O)/C=C/c2ccc(O)c(OC)c2)ccc1O`, the Potency was 30.8 µM (active).
On to `O=C1OC(O)C(C(Cl)Cl)=C1Cl` (stereo not given), for which the Potency is 50 µM (active).
Regarding `C=Cc1ccc(O)c(OC)c1`, the Potency result was “inactive”.
Same read-out and setting: for `O=C1OC(=O)c2cc(-c3ccc4c(c3)C(=O)OC4=O)ccc21` the value was “inactive”.
Still for that read-out and setting: with `O=C(CCN1CCC(c2ccccc2)C1)c1ccc2c(c1)OCCO2` (stereo not given) the entry was “inactive”.
The same measure, in the same setting: for `Cc1ccc2n[nH]nc2c1` the value was “inactive”.
As for `Nc1c(Br)cc([N+](=O)[O-])cc1Br`, the Potency result was “inactive”.
Same read-out and setting: for `CN1CCN(C)CC1` the value was “inactive”; for `NCc1ccco1`, “inactive”; for `Cc1cccc2c1ccc1ccccc12`, “inactive”.
The same measure, in the same setting: for `O=C(Cl)c1ccc(Cl)cc1Cl` the value was “inactive”; for `S=C1NC=NC2N=CNC12` (stereo not given), “inactive”.
Regarding `CCCOC(=O)c1ccc(O)cc1`, the Potency result was “inactive”.
For the compound `O=C1CCC(=O)N1`, the Potency result was “inactive”.
In the case of `COc1ccc(OC)c(N=Nc2c(O)ccc3ccccc23)c1`, the Potency was 27.3 µM (active).
As for `CC(CC(C)(C)C)CC(C)(C)CC(C)(C)C` (stereo not given), the Potency entry is “inactive”.
On the same count and under the same terms, for `C1CCSC1` the value was “inactive”.
On to `CC(O)(c1ccc(Cl)cc1)c1ccc(Cl)cc1`, for which the Potency entry was “inactive”.
As to `CCCCC/C=C\C=C\C(=O)OCC`, the Potency result was “inactive”.
The same measure, in the same setting: with `C=CC(=O)OCC(Br)CBr` (stereo not given) the entry was “inactive”; with `O=C1OC2(c3ccccc31)c1ccc(O)c(Br)c1Oc1c2ccc(O)c1Br`, 27.3 µM (active).
Turning to `Cc1ccc(Cl)c(N)c1Cl`, the Potency entry was “inactive”.
Same read-out and setting: for `CCOC=C(C(=O)OCC)C(=O)OCC` the value was “inactive”.
Same read-out and setting: with `CC1(C)[C@H]2CC[C@]1(C)C(=O)C2` the entry was “inactive”.
For the compound `CC(=O)CC(N)=O`, the Potency entry is “inactive”.
Regarding `O=C1C=CC(=O)N1c1cccc(N2C(=O)C=CC2=O)c1`, the Potency was 61.1 µM (active).
`CN(C)CCOc1ccc(/C(=C(/CCCl)c2ccccc2)c2ccccc2)cc1`: the Potency was 57.2 µM (active).
Consider `CCCCNc1ccc(NCCCC)c2c1C(=O)c1ccccc1C2=O`, for which the activity change, negative = cytotoxicity was -16.6% [at 19 µM].
Take `CCN(CCC#N)c1ccc(N=Nc2ccc([N+](=O)[O-])cc2)cc1`: the Potency entry was “inactive”.
`Cc1ccc(N=Nc2c(O)ccc3ccccc23)c(C)c1`: the Potency is 8.41 µM (active).
Same read-out and setting: for `CSc1nnc(C(C)(C)C)c(=O)[nH]1` the value was “inactive”; for `O=C1c2ccccc2C(=O)c2c(Cl)cccc21`, “inactive”.
As for `Oc1cccc2c(O)cccc12`, the Potency entry was “inactive”.
On the same count and under the same terms, for `[Cl][Sc]([Cl])[Cl]` the value was “inactive”; for `Nc1cc([N+](=O)[O-])cc(Cl)c1O`, 61.1 µM (active); for `CCc1c(C)cc(N)c(CC)c1N`, “inactive”.
Turning to `O=c1cc[nH]cc1`, the Potency result was “inactive”.
Turning to `Nc1ccc(Oc2cccc(Oc3ccc(N)cc3)c2)cc1`, the Potency result was “inactive”.
Same read-out and setting: with `CCC(C)(C)c1ccc(CC(C)CN2C[C@@H](C)O[C@@H](C)C2)cc1` (stereo not given in full) the entry was “inactive”; with `CC(=O)[C@]1(O)Cc2c(O)c3c(c(O)c2[C@@H](O[C@H]2C[C@H](N)[C@H](O)[C@H](C)O2)C1)C(=O)c1ccccc1C3=O`, 11.9 µM (active).
